According to the supplement of paper PMC10849652:
Of roughly 8,800 targets only a part is listed; those with a hit were picked by preference. About 0.5% of all pairs of compound and target were hits.

Legend:
Test in all cases: log2 fold change, soluble protein after heating vs DMSO (PISA); higher = thermal stabilisation; K562 lysate, 10 uM; active = over 0.2 and 3.5 SD of the protein, either way, in both replicates (recomputed)
[1] = compound: CCCS(=O)(=O)Nc1ccc(F)c(C(=O)c2c[nH]c3ncc(-c4ccc(Cl)cc4)cc23)c1F [vemurafenib]
How it was run: (§1)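 A 30 min treatment with 10 μM compound was applied to crude K562 extract at 1 mg/mL protein in PBS pH 7.4 with 1 mM MgCl2. Heating for 3 min spanned 48°C-58°C, after which aliquots were pooled, adjusted to 0.5% NP-40 at 4°C and spun at 21,000xg for 90 min. TMTpro 16plex LC-MS/MS of the supernatant, with channel sums equalised, gave values recorded as log-two fold change in thermal stability against solvent controls, from duplicates.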

[2] = compound: CCCS(=O)(=O)Nc1ccc(F)c(C(=O)c2c[nH]c3ncc(Cl)cc23)c1F
How it was run: as §1

[3] = compound: CCN(CCCOc1ccc2c(Nc3cc(CC(=O)Nc4cccc(F)c4)[nH]n3)ncnc2c1)CCOP(=O)(O)O [barasertib]
How it was run: as §1

[4] = compound: CC[C@@H]1C(=O)N(C)c2cnc(Nc3ccc(C(=O)NC4CCN(C)CC4)cc3OC)nc2N1C1CCCC1
How it was run: as §1

[5] = compound: CC[C@@H]1C(=O)N(C)c2cnc(Nc3ccc(C(=O)N[C@H]4CC[C@H](N5CCN(CC6CC6)CC5)CC4)cc3OC)nc2N1C(C)C [volasertib]
How it was run: as §1

[6] = compound: CCn1c(C(=O)N(C2CC2)C2CC2)cc2c3c(ncn3C)c(Nc3cc(C)n(C)n3)nc21
How it was run: as §1

[7] = compound: CCn1cc(-c2ccnc3[nH]c(-c4cccc(CN(C)C)c4)cc23)c(-c2ccc(NC(=O)N(C)C)cc2)n1
How it was run: as §1

[8] = compound: CN1CCC(CNc2ccc3ncc(-c4cccc(OC(F)(F)F)c4)n3n2)CC1
How it was run: as §1

[9] = compound: CN1CCN(CCOc2cc(OC3CCOCC3)c3c(Nc4c(Cl)ccc5c4OCO5)ncnc3c2)CC1 [saracatinib]
How it was run: as §1

[10] = compound: CN1CCN(c2nc(C3=C(c4c[nH]c5ccccc45)C(=O)NC3=O)c3ccccc3n2)CC1 [sotrastaurin]
How it was run: as §1

[11] = compound: CN1CC[C@H](c2c(O)cc(O)c3c(=O)cc(-c4ccccc4Cl)oc23)[C@H](O)C1 [alvocidib]
How it was run: as §1

[12] = compound: CN1CCc2c(c3ccccc3n2Cc2ccc(C(=O)NO)cc2)C1 [Tubastatin A]
How it was run: as §1

[13] = compound: CNC(=O)C1=CC=CC=C1NC2=NC(=NC=C2Cl)NC3=C(C=C(C=C3)N4CCOCC4)OC
How it was run: as §1

[14] = compound: CNC(=O)c1ccc(Nc2ncc(C(F)(F)F)c(NCc3nccnc3N(C)S(C)(=O)=O)n2)cc1 [defactinib]
How it was run: as §1

[15] = compound: CNc1nc(-c2ccc3c(N)n[nH]c3c2)cc(N2C[C@@H](C(=O)NC3CCCCC3)CC[C@H]2C)n1
How it was run: as §1

[16] = compound: COC(=O)N[C@@H](C)CNc1nccc(-c2cn(C(C)C)nc2-c2cc(Cl)cc(NS(C)(=O)=O)c2F)n1 [encorafenib]
How it was run: as §1

[17] = compound: COC(=O)[C@H](CCSC)NC(=O)C1=C(C=C(C=C1)NC[C@H](CS)N)C2=CC=CC=C2
How it was run: as §1

[18] = compound: COc1cc(Nc2ncc3c(n2)-c2ccc(Cl)cc2C(c2c(F)cccc2OC)=NC3)ccc1C(=O)O [alisertib]
How it was run: as §1

[19] = compound: COc1cc2nc(-c3cc(F)ccc3O)nc(N[C@@H]3CNC[C@H]3C(C)(C)O)c2cc1OC
How it was run: as §1

[20] = compound: COc1cc2ncnc(Nc3ccc(F)c(Cl)c3)c2cc1OCCCN1CCOCC1 [gefitinib]
How it was run: as §1

Measured: log2 fold change

MTMR6 (UniProt Q9Y217)
UniProt Q9Y217, sequence (Q9Y217 whole entry, looked up): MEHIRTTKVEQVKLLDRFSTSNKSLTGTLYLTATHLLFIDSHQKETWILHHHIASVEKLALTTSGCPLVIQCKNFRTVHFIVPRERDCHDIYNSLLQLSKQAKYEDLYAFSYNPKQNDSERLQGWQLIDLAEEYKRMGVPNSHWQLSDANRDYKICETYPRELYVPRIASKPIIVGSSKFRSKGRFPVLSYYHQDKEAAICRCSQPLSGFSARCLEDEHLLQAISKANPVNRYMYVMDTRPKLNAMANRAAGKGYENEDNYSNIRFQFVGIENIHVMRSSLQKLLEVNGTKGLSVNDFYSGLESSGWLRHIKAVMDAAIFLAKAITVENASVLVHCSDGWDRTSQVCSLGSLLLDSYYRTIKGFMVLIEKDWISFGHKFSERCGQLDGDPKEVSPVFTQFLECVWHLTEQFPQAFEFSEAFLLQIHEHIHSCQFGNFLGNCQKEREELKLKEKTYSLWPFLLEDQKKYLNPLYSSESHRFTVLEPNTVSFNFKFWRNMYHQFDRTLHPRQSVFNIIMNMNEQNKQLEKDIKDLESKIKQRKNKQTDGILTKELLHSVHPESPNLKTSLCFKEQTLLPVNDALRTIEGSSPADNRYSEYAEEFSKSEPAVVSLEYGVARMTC
inactive: [1] 0.038 | [2] 0.012 | [3] 0.018 | [4] 0.006 | [5] -0.024 | [6] -0.055 | [7] 0.217 | [8] -0.08 | [9] 0.024 | [10] 0.087 | [11] -0.034 | [12] -0.019 | [13] 0 | [14] -0.042 | [15] -0.047 | [16] 0.028 | [17] -0.092 | [18] 0.022 | [19] 0.004 | [20] -0.053

NFIC (UniProt P08651)
active: [7] -0.453
inactive: [1] -0.071 | [2] 0.014 | [3] -0.106 | [4] 0.101 | [5] -0.001 | [6] -0.01 | [8] 0.055 | [9] 0.049 | [10] -0.01 | [11] -0.103 | [12] -0.104 | [13] 0.078 | [14] -0.153 | [15] -0.048 | [16] 0.121 | [17] -0.025 | [18] 0 | [19] -0.025 | [20] 0.117

NAP1L5 (UniProt Q96NT1)
inactive: [1] -0.094 | [2] 0.005 | [3] 0.037 | [4] 0.181 | [5] -0.033 | [6] 0.052 | [8] -0.205 | [9] -0.15 | [10] 0.08 | [11] 0.161 | [12] -0.039 | [13] 0.008 | [14] -0.032 | [15] -0.082 | [16] 0.01 | [17] -0.047 | [18] 0.021 | [19] -0.039 | [20] 0.02
active: [7] 0.62

MTA2 (UniProt O94776)
UniProt O94776, sequence (O94776 whole entry, looked up): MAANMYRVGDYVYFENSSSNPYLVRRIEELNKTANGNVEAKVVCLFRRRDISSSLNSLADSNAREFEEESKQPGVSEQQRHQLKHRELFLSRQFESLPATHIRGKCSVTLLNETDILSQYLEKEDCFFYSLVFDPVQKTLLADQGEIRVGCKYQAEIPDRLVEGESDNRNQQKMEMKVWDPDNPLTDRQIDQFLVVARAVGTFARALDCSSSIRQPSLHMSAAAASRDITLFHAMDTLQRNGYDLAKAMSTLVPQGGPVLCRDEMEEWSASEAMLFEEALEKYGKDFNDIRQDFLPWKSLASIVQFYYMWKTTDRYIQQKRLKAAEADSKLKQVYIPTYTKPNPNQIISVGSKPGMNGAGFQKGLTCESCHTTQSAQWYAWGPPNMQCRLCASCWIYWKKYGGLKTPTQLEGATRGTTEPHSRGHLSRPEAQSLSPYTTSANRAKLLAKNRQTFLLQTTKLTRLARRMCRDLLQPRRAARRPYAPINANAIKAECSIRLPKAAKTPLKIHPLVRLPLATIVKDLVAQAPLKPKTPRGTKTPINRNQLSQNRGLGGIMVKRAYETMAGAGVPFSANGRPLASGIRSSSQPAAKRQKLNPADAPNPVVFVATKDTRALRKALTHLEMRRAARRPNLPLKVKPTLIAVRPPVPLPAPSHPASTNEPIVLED
inactive: [1] 0.007 | [2] 0.018 | [3] 0.026 | [4] 0.03 | [5] -0.008 | [6] 0.025 | [7] -0.021 | [8] -0.031 | [9] 0.015 | [10] 0.042 | [11] 0.005 | [12] -0.049 | [13] -0.002 | [14] 0.016 | [15] -0.01 | [16] 0.009 | [17] 0.134 | [18] 0.012 | [19] -0.005 | [20] -0.02

NUDT4 (UniProt Q9NZJ9)
UniProt Q9NZJ9, sequence (Q9NZJ9 whole entry, looked up): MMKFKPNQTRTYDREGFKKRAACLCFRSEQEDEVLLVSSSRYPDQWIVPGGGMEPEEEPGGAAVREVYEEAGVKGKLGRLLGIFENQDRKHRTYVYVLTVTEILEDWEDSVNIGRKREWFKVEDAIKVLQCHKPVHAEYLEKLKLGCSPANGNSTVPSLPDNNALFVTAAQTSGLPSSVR
inactive: [1] -0.24 | [2] 0.04 | [3] -0.032 | [4] -0.078 | [5] -0.054 | [6] 0.082 | [7] 0.23 | [8] 0.005 | [9] -0.03 | [10] 0.005 | [11] -0.001 | [12] -0.149 | [13] 0.063 | [14] 0.153 | [15] -0.066 | [16] 0.051 | [17] -0.17 | [18] -0.036 | [19] 0.001 | [20] -0.052

NAT1 (UniProt P18440)
inactive: [1] 0.04 | [2] -0.003 | [3] -0.104 | [4] 0.003 | [5] 0.009 | [6] -0.012 | [7] -0.149 | [8] -0.014 | [9] -0.001 | [10] 0.078 | [11] 0.038 | [12] -0.087 | [13] -0.025 | [14] 0.05 | [15] -0.046 | [16] -0.02 | [17] 0.006 | [18] 0.035 | [19] 0.039 | [20] 0.031

NCOR1 (UniProt O75376)
inactive: [1] -0.005 | [2] -0.01 | [3] 0.018 | [4] 0.043 | [5] 0.002 | [6] -0.014 | [7] -0.002 | [8] -0.033 | [9] 0.006 | [10] 0.006 | [11] -0.028 | [12] -0.027 | [13] 0.018 | [14] 0.06 | [15] 0.021 | [16] 0.015 | [17] -0.007 | [18] 0.01 | [19] 0.018 | [20] -0.019

ORC3 (UniProt Q9UBD5)
inactive: [2] -0.16 | [5] 0.003 | [7] 0.185 | [8] -0.06 | [11] 0.16 | [18] -0.035 | [19] 0 | [20] 0.105

NEXN (UniProt Q0ZGT2)
inactive: [1] 0.073 | [2] 0.218 | [3] 0.101 | [4] -0.132 | [5] 0.051 | [6] 0.075 | [7] -0.231 | [8] 0.209 | [9] 0.026 | [11] -0.102 | [12] -0.049 | [13] 0.026 | [14] 0.134 | [15] 0.158 | [16] -0.096 | [17] 0.044 | [18] 0.004 | [19] -0.086 | [20] 0.092

NSUN7 (UniProt Q8NE18)
UniProt Q8NE18, sequence (Q8NE18 whole entry, looked up): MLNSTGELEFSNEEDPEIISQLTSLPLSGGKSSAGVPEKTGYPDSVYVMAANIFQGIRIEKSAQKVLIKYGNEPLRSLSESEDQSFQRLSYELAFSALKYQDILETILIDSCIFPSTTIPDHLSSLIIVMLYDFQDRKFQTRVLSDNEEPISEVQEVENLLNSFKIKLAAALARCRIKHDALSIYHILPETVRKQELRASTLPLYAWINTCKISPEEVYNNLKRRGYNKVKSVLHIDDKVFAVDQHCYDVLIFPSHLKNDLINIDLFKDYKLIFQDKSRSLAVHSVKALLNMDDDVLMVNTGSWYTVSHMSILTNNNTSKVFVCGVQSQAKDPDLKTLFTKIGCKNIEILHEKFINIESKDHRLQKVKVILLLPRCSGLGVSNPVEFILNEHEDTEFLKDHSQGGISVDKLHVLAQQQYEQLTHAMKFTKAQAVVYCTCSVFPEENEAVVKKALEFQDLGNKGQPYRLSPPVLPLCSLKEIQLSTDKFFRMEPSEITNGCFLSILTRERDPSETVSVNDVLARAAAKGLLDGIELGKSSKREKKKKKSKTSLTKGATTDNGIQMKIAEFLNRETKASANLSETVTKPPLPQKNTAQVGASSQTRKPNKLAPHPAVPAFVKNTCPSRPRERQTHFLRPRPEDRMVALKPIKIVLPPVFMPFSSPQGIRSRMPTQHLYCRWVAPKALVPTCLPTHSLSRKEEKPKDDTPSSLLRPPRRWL
inactive: [1] -0.098 | [2] -0.046 | [3] -0.084 | [4] -0.016 | [5] 0.077 | [6] -0.049 | [7] -0.039 | [8] -0.032 | [10] 0.017 | [11] -0.191 | [12] 0.176 | [13] -0.001 | [14] -0.035 | [16] 0.21 | [17] -0.026 | [19] -0.006

OSBPL1A (UniProt Q9BXW6)
UniProt Q9BXW6, sequence (Q9BXW6 whole entry, looked up): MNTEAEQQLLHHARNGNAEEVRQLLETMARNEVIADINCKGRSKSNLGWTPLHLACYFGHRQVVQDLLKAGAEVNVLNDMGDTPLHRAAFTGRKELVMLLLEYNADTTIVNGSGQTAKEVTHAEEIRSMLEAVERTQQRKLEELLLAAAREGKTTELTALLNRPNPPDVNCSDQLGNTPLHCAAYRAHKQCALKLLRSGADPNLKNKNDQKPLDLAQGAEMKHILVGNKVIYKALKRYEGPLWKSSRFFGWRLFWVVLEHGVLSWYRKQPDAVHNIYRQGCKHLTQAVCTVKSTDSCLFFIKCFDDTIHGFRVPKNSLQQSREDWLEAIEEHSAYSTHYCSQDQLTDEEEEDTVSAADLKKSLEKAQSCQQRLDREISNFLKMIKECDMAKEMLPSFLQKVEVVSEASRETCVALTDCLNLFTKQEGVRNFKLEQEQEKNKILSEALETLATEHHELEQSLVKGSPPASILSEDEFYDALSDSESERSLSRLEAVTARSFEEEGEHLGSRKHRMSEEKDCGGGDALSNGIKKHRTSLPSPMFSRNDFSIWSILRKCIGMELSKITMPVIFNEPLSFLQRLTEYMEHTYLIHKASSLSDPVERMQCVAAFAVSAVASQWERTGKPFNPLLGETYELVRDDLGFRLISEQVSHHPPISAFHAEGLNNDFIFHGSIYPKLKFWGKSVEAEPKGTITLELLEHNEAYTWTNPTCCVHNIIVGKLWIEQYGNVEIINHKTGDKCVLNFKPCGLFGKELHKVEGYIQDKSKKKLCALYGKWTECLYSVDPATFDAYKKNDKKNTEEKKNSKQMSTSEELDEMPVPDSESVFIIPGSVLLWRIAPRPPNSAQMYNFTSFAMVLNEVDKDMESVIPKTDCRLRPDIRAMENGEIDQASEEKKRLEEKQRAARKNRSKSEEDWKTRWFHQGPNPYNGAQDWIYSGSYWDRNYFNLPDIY
inactive: [2] 0.028 | [3] 0.007 | [5] 0.019 | [7] -0.095 | [8] 0.05 | [9] 0.013 | [10] 0.038 | [11] -0.035 | [13] 0.091 | [15] 0.099 | [18] -0.071 | [19] 0.048 | [20] 0.135

NSA2 (UniProt O95478)
inactive: [1] -0.035 | [2] 0.101 | [3] -0.093 | [4] 0.067 | [5] 0.034 | [6] -0.043 | [7] -0.441 | [8] -0.221 | [9] -0.084 | [11] -0.291 | [12] -0.181 | [13] -0.017 | [14] 0.058 | [15] 0.066 | [16] -0.184 | [17] -0.086 | [18] -0.14 | [19] -0.012 | [20] 0.056

NTMT1 (UniProt S4R338)
inactive: [2] 0.043 | [5] -0.002 | [19] 0.045

MYLK (UniProt Q15746)
UniProt Q15746, sequence (Q15746 whole entry, looked up): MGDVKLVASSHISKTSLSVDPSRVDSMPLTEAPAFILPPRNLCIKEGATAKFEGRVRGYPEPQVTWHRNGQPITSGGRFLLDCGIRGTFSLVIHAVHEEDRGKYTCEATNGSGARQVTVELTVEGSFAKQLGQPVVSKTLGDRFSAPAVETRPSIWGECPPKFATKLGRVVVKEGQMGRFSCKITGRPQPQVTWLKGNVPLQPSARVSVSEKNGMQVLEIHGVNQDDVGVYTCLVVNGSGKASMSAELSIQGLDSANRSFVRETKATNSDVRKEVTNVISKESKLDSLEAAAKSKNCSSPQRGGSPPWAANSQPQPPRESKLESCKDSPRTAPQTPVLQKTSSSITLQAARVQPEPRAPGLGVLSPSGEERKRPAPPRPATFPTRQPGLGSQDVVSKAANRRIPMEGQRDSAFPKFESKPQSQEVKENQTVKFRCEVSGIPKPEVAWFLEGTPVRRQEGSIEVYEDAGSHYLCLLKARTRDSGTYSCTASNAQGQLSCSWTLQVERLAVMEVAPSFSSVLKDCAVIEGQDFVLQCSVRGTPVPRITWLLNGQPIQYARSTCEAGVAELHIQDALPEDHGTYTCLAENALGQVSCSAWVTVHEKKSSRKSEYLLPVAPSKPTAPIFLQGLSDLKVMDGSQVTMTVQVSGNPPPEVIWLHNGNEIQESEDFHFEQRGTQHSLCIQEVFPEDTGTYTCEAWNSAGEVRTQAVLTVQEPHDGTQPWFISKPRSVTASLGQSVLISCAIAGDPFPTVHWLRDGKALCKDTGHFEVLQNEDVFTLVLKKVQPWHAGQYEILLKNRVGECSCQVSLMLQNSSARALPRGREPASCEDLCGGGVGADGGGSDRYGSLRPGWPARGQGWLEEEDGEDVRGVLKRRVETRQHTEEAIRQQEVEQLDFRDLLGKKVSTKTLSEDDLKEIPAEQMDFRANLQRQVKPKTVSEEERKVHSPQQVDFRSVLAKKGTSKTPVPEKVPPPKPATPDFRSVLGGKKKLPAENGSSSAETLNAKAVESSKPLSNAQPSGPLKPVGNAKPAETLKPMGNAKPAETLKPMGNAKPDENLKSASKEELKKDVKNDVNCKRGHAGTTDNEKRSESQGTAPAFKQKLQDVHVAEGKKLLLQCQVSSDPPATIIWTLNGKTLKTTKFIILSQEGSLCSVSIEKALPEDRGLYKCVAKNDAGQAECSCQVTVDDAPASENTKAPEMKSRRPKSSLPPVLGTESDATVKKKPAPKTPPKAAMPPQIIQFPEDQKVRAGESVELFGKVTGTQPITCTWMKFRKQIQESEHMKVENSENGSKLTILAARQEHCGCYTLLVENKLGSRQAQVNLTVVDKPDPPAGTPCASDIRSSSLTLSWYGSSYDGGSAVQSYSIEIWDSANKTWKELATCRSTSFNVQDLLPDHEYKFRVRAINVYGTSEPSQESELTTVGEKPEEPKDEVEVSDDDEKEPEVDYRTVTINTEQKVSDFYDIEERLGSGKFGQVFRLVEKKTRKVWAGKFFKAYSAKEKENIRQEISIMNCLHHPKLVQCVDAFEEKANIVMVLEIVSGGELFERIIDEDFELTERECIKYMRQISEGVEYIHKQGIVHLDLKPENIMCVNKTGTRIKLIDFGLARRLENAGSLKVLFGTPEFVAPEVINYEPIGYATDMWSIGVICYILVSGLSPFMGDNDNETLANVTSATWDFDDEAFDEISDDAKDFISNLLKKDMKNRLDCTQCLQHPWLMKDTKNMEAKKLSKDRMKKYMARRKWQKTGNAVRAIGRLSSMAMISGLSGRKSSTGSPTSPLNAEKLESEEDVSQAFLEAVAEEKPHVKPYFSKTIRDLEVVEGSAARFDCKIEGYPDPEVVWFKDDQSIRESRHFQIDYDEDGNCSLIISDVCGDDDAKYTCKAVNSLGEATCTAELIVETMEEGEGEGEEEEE
inactive: [1] -0.254 | [2] -0.022 | [3] -0.097 | [5] -0.053 | [7] -0.169 | [8] 0.014 | [10] -0.084 | [11] 0.097 | [14] 0.128 | [16] 0.154 | [17] -0.008 | [18] -0.001 | [19] -0.109 | [20] 0.071
active: [4] -0.675

NUB1 (UniProt H7C5N1)
inactive: [6] 0.312 | [12] 0.209

NUDT5 (UniProt C9JYY9)
inactive: [4] 0.036 | [13] 0.026 | [16] 0.066 | [17] -0.029 | [18] -0.092 | [20] -0.075

MYO9A isoform 4 (UniProt B2RTY4)
active: [1] 0.248
inactive: [2] 0.023 | [3] 0.053 | [5] -0.028 | [6] -0.019 | [7] -0.021 | [8] 0.002 | [9] -0.068 | [10] 0.093 | [11] 0.034 | [12] -0.077 | [13] -0.013 | [14] -0.026 | [15] 0.015 | [18] -0.035 | [19] 0.04 | [20] 0.009

MTHFD1 (UniProt V9GZ32)
inactive: [2] 0.008 | [5] -0.145 | [18] 0.108 | [19] 0 | [20] -0.073

NPLOC4 (UniProt I3L3I1)
inactive: [3] 0.125 | [4] 0.104 | [9] 0.152 | [10] -0.108 | [15] 0.799 | [16] 0.014 | [17] -0.143

MXRA7 (UniProt P84157)
inactive: [1] -0.134 | [2] 0.094 | [4] -0.006 | [5] 0.054 | [6] 0.049 | [7] -0.182 | [8] 0.167 | [9] 0.02 | [10] -0.064 | [11] -0.002 | [12] -0.056 | [13] -0.052 | [14] -0.239 | [15] 0.131 | [16] 0.051 | [17] -0.028 | [18] -0.19 | [19] -0.009 | [20] 0.177
